Where “and” joins values, the source holds several entries; their conditions need not be identical. Identical values can stand only once. Inconclusive results are not listed. A structure can be active in one record and inactive in another. Calls of active or inactive are those of the source. How the source made its calls, unless noted: active means hit-call score of the fitted dose curve at least 0.9, where 1 is the maximum; inactive means score below 0.9.
Columns and labels:
[1] = CCTE_Shafer_MEA_dev_correlation_coefficient_mean: CCTE's Neural Network Formation Assay for Mean Correlation Coefficient, Shafer Lab (AID 2284093);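 on AC50: well mean pairwise spike train correlation integrated as AUC over recording days 5 to 12; potency fitted for loss of correlation relative to DMSO vehicle wells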
How it was run: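 Read-out: well-mean correlation coefficient of spike trains between electrode pairs, collapsed over four recording days as trapezoidal area-under-the-curve. Developing rat cortical neuron networks grown on MEAs received test chemical continuously from plating.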

[2] = UKN2_HCS_IMR90_neural_migration: University of Konstanz (UKN) Leist Lab Neural Crest Cell Migration Assay in human induced IMR90 Pluripotent Stem Cells (UKN2) (AID 2284204); settings: actives raise or lower the signal
How it was run: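 iPSC-derived IMR90 neural crest cells on PLO/laminin/fibronectin were seeded around silicone stoppers; after stopper removal, migration in N2-S medium with EGF and FGF ran 24 h before 24 h chemical exposure. Calcein-AM/Hoechst high-content imaging; bidirectional fit versus DMSO.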

[3] = IUF_NPC1b_proliferation_BrdU_72hr: Leibniz Research Institute for Environmental Medicine (IUF) 72-hour Neural Progenitor Cell Bromodeoxyuridine (BrdU) Proliferation Assay (NPC1b) (AID 2284207)
How it was run: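 hNPC spheres (primary, GW 16-19 fetal cortex), single sphere/well, EGF+FGF medium; 72 h compound, no renewal; BrdU pulse last 16 h; luminescent ELISA; activity vs DMSO baseline; growth-factor withdrawal as positive control.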

[4] = IUF_NPC1a_proliferation_area_72hr: Leibniz Research Institute for Environmental Medicine (IUF) 72-hour Neural Progenitor Cell Proliferation Area Assay (NPC1a) (AID 2284208)
How it was run: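 Read-out: increase in sphere area over 72 h by automated phase-contrast imaging, fitted in positive direction versus DMSO baseline. One hNPC sphere (0.25-0.35 mm) per well in EGF/FGF medium; growth-factor withdrawal served as positive control.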

[5] = IUF_NPC1_viability_72hr: Viability Assessment at 72 hours in the Leibniz Research Institute for Environmental Medicine (IUF) Neural Progenitor Cell Proliferation Assay (NPC1) (AID 2284209)
How it was run: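 Human fetal-cortex neural progenitor spheres (0.25–0.35 mm, one per well) grown in EGF/FGF proliferation medium at 37C, pH 7.2-7.6, exposed 72 h without renewal; viability read as alamar blue resazurin-to-resorufin fluorescence relative to DMSO.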

[6] = CCTE_Mundy_HCI_Cortical_Synap_Neur_Matur_NeuriteSpotCountPerNeuriteLength: CCTE's Synaptogenesis and Neurite Maturation Assay in rat cortical cells for Neurite Spot Count per Neurite Length, Mundy Lab (AID 2284210)
How it was run: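 Rat primary cortical cultures, glia arrested with AraC at DIV 5, were dosed with media change at DIV 7 and fixed at DIV 12. Synaptophysin puncta per MAP2-labelled neurite length were quantified by high-content imaging versus DMSO.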

[7] = CCTE_Mundy_HCI_Cortical_Synap_Neur_Matur_BPCount: CCTE's Synaptogenesis and Neurite Maturation Assay in rat cortical cells for Branch Point Count, Mundy Lab (AID 2284211)
How it was run: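 Branch point number is quantified by automated imaging of fluorescently labelled neurites and synapses in rat primary cortical neurons exposed from DIV 7 to DIV 12. Activity is analysed relative to DMSO negative control.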

[8] = CCTE_Mundy_HCI_Cortical_NOG_NeuriteCount: CCTE's Neurite Outgrowth Assay in rat cortical cells for Neurite Count, Mundy Lab (AID 2284212);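 further: cells fixed about two days after chemical exposure began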
How it was run: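 Neurite number per cell from high-content imaging of betaIII-tubulin immunostaining, with Hoechst nuclear counterstain.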

[9] = CCTE_Mundy_HCI_Cortical_Synap_Neur_Matur_NeuriteLength: CCTE's Synaptogenesis and Neurite Maturation Assay in rat cortical cells for Neurite Length, Mundy Lab (AID 2284214)
How it was run: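 Rat primary cortical cells were plated, treated with AraC at DIV 5 to arrest glial growth, then chemical-dosed with media change at DIV 7 through DIV 12. Fixed cells stained for MAP2, synaptophysin and Hoechst; neurite length quantified by high-content imaging.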

[10] = CCTE_Mundy_HCI_Cortical_Synap_Neur_Matur_NeuriteSpotCountPerNeuron: CCTE's Synaptogenesis and Neurite Maturation Assay in rat cortical cells for Neurite Spot Count per Neuron Count, Mundy Lab (AID 2284215)
How it was run: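 Rat primary cortical cells received AraC at DIV 5, then chemicals with a media change at DIV 7, and were fixed at DIV 12. Synaptophysin puncta on MAP2-stained neurites per neuron were counted by high-content imaging, fitted relative to DMSO.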

[11] = CCTE_Mundy_HCI_Cortical_Synap_Neur_Matur_SynapseCount: CCTE's Synaptogenesis and Neurite Maturation Assay in rat cortical cells for Synapse Count, Mundy Lab (AID 2284218)
How it was run: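 Rat primary cortical cells in 96-well plates received AraC at DIV 5 and were dosed with chemicals at DIV 7 with media change, through DIV 12 (288.33 h). Synapses per neuron counted by high-content imaging of MAP2/synaptophysin/Hoechst staining, versus DMSO baseline.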

[12] = CCTE_Mundy_HCI_Cortical_Synap_Neur_Matur_NeuriteCount: CCTE's Synaptogenesis and Neurite Maturation Assay in rat cortical cells for Neurite Count, Mundy Lab (AID 2284222)
How it was run: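 Chemical exposure runs DIV 7–12 in rat cortical cultures, glia suppressed by AraC at DIV 5; measurement is at DIV 12. Imaging-derived neurite counts are fitted against DMSO baseline.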

[13] = CCTE_Mundy_HCI_hNP1_Pro_ResponderAvgInten: CCTE's Proliferation Assay in human neuroprogenitor cells, Mundy Lab (AID 2284224; active means hit-call score of the fitted dose curve at least 0.9, where 1 is the maximum;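 further: human neural progenitor cells hNP1 derived from WA09 embryonic stem cells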)
How it was run: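 Human neuroprogenitors (hNP1, WA09 lineage) receive test chemical after 40 to 44 hours of attachment. A four-hour BrdU pulse begins twenty hours later, followed by fixation and high content imaging; signal is referenced to DMSO controls.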

[14] = BSK_BT_PBMCCytotoxicity: PBMC Cytotoxicity Assessment in the BioMAP Diversity Plus: BT Assay (AID 2284225); settings: primary human B cells with PBMC;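 further: PBMC viability measured by Alamar Blue dye reduction fluorescence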
How it was run: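 75,000 cells/well; cpd 1 h → SEB + TSST-1 (20 ng/mL final each) → 90 h → Alamar Blue 6 h → fluor. 546/580 nm. DMSO = neg. control/baseline.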

[15] = read-out: Secreted IgG (sIgG), gene 3500; assay: BSK_BT_sIgG: BioMAP Diversity Plus: BT Assay for Secreted IgG (sIgG) Biomarker Activity (AID 2284226); settings: primary human B cells with PBMC
How it was run: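 B cells co-cultured with PBMC were dosed with chemical and secreted IgG quantified by ELISA at 24 h. Activity was fitted in the positive direction relative to DMSO as negative control and baseline.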

[16] = UKN4_HCS_LUHMES_neurite_outgrowth: University of Konstanz (UKN) Leist Lab Neurite Outgrowth Assay in human LUHMES cells (UKN4) (AID 2284206); settings: actives raise or lower the signal
How it was run: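 LUHMES neuronal precursors differentiated 2 days, replated without cAMP/GDNF, then exposed to chemicals for 24 h. Neurite area imaged by high-content microscopy after calcein-AM staining; Hoechst H-33342 marks viability. Bidirectional fit versus DMSO.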

[17] = CCTE_Mundy_HCI_hN2_NOG_NeuriteCount: CCTE's Neurite Outgrowth Assay in human hN2 cells for Neurite Count, Mundy Lab (AID 2284219; active means hit-call score of the fitted dose curve at least 0.9, where 1 is the maximum)
How it was run: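 In this morphology assay, hNP1-derived neurons received test chemical 2 h post-plating and were fixed two days later in warm paraformaldehyde/sucrose containing Hoechst 33342. Neurites, labelled by rabbit anti-βIII-tubulin (1:800) and Alexa Fluor-488 (1:500), were counted automatically.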

[18] = CCTE_Mundy_HCI_hN2_NOG_NeuriteLength: CCTE's Neurite Outgrowth Assay in human hN2 cells for Neurite Length, Mundy Lab (AID 2284220; active means hit-call score of the fitted dose curve at least 0.9, where 1 is the maximum)
How it was run: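 Using βIII-tubulin immunofluorescence and Hoechst nuclear counterstain, this component quantifies neurite length in hNP1-derived neurons.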

[19] = CCTE_Mundy_HCI_hN2_NOG_NeuronCount: CCTE's Neurite Outgrowth Assay in human hN2 cells for Neuron Count, Mundy Lab (AID 2284221; active means hit-call score of the fitted dose curve at least 0.9, where 1 is the maximum)
How it was run: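 Read-out is the number of betaIII-tubulin-positive neurons imaged by automated high-content analysis, with DMSO as negative control.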

Measured: AC50

COP(=O)(OC)OC(Br)C(Cl)(Cl)Br (configuration not stated)
inactive: [5] | [6] | [12]
active: [1] 8.49 µM and 16 µM | [2] 25.4 µM | [3] 50.1 µM | [4] 26.6 µM | [7] 50 µM and 27.8 µM | [8] 31.5 µM and 30.7 µM | [9] 32.5 µM and 41.6 µM | [10] 50 µM and 10.7 µM | [11] 23.2 µM and 9.92 µM | [12] 50 µM | [13] 14 µM and 16.7 µM

CN(C)[C@@H]1C(=O)C(C(N)=O)=C(O)[C@@]2(O)C(=O)C3=C(O)c4c(O)cccc4[C@@](C)(O)[C@H]3[C@H](O)[C@@H]12
inactive: [4] | [5] | [8] | [14] | [15]
active: [1] 88.2 µM | [2] 116 µM | [3] 12.1 µM | [6] 50 µM | [7] 70.5 µM | [9] 60.9 µM | [10] 50 µM | [11] 50 µM | [12] 72.5 µM | [13] 90.6 µM

CCOP(=S)(OCC)OC(Cl)C(Cl)(Cl)Cl (configuration not stated)
inactive: [2] | [4] | [5] | [6] | [12]
active: [1] 21.2 µM and 17.8 µM | [3] 1.35 µM | [6] 16.5 µM | [7] 70.5 µM and 13.3 µM | [8] 75.7 µM and 31.8 µM | [9] 85.1 µM and 12.1 µM | [10] 83.9 µM and 16.2 µM | [11] 85.8 µM and 15.9 µM | [12] 12.8 µM | [13] 50 µM and 75.1 µM

CC(C)N(C(=O)SCC(Cl)=C(Cl)Cl)C(C)C
inactive: [3] | [4] | [5] | [7] | [8] | [12]
active: [1] 15 µM | [16] 15.9 µM | [6] 25 µM | [9] 15 µM | [10] 23.6 µM | [11] 23.7 µM

CCOP(=O)(NC(C)C)Oc1ccc(SC)c(C)c1 (configuration not stated)
active: [1] 90.9 µM | [3] 27.9 µM
inactive: [1] | [2] | [4] | [5] | [6] | [7] | [8] | [9] | [10] | [11] | [12] | [13]

CON=C(C(=O)OC)c1ccccc1CON=C(C)c1cccc(C(F)(F)F)c1
active: [1] 941 nM and 501 nM | [2] 15.2 µM | [4] 9.57 µM | [5] 32.8 µM | [6] 0.489 µM | [7] 0.446 µM | [8] 1.2 µM | [9] 0.954 µM | [10] 0.32 µM | [11] 0.664 µM | [12] 1.24 µM | [13] 79.9 µM
inactive: [3]

CCOP(=S)(Oc1cnc(C(C)(C)C)nc1)OC(C)C (configuration not stated)
active: [1] 79.7 µM and 17.4 µM | [3] 12.8 µM | [6] 16.5 µM | [7] 25.2 µM | [8] 26.4 µM | [9] 20.1 µM | [10] 16.2 µM | [11] 16.6 µM | [19] 79.3 µM | [12] 18.6 µM | [13] 77.6 µM
inactive: [2] | [4] | [5] | [6] | [7] | [8] | [9] | [10] | [11] | [17] | [18] | [12] | [13]

C[Si](Cn1cncn1)(c1ccc(F)cc1)c1ccc(F)cc1
inactive: [1]

CCOP(=S)(OCC)Oc1ccc2c(C)c(Cl)c(=O)oc2c1
inactive: [6] | [10] | [11] | [12] | [13]
active: [1] 41.6 µM | [7] 50 µM | [8] 89.6 µM | [9] 50 µM | [17] 22.1 µM | [18] 18.6 µM | [19] 18.9 µM

CC(Oc1cccc(Cl)c1)C(=O)O (configuration not stated)
inactive: [1]

CC1=NNC(=O)N(/N=C/c2cccnc2)C1
not listed: [2] | [13] | [14] | [15] | [16] | [17] | [18] | [19]
inactive: all other assays above

CC(C)[C@H](C(=O)O[C@H](C#N)c1cccc(Oc2ccccc2)c1)c1ccc(Cl)cc1
active: [1] 0.564 µM

C#CCC1=C(C)C(OC(=O)C2C(C=C(C)C)C2(C)C)CC1=O (configuration not stated)
active: [1] 3 µM

CSC1=N[C@@](C)(c2ccccc2)C(=O)N1Nc1ccccc1
not listed: [2] | [14] | [15] | [16] | [17] | [18] | [19]
inactive: all other assays above

CC[C@H](C)[C@H]1O[C@]2(C=C[C@@H]1C)C[C@@H]1C[C@@H](C/C=C(\C)[C@@H](O[C@H]3C[C@H](OC)[C@@H](O[C@H]4C[C@H](OC)[C@@H](NC)[C@H](C)O4)[C@H](C)O3)[C@@H](C)/C=C/C=C3\CO[C@@H]4[C@H](O)C(C)=C[C@@H](C(=O)O1)[C@]34O)O2
active: [1] 318 nM and 15.9 nM | [2] 4.54 µM and 1.96 µM | [16] 1.79 µM | [3] 25 µM and 1.71 µM | [4] 5.17 µM and 2.01 µM | [5] 6.92 µM and 2.51 µM | [6] 587 nM and 1 µM | [7] 428 nM and 668 nM | [8] 1.47 µM and 1.53 µM | [9] 387 nM and 828 nM | [10] 441 nM and 565 nM | [11] 522 nM and 658 nM | [12] 657 nM and 1.79 µM
inactive: [13]

O=[N+]([O-])c1cc(C(F)(F)F)c(Cl)c([N+](=O)[O-])c1Nc1ncc(C(F)(F)F)cc1Cl
active: [1] 0.65 µM | [2] 0.638 µM | [4] 7.56 µM | [5] 9.47 µM | [6] 1.06 µM | [7] 0.934 µM | [8] 1.44 µM | [9] 0.924 µM | [10] 0.94 µM | [11] 1.06 µM | [12] 0.962 µM | [13] 1.89 µM | [14] 4.22 µM | [15] 0.282 µM
inactive: [3]

CN1COCN(Cc2cnc(Cl)s2)C1=N[N+](=O)[O-]
not listed: [2] | [14] | [15] | [16] | [17] | [18] | [19]
inactive: all other assays above

From PubChem BioAssay (EPA / NIEHS)
